Measurements from PubChem BioAssay (NCATS).
Inconclusive results are not listed. Activity calls are given as the source filed them. Calls come from the whole dose curve; as a rule, active = well fitted cell-killing curve with a large enough effect; inconclusive = small, poorly fitted or top-dose-only effect, or effect the other way; inactive = flat fitted curve, though single readings scatter. *1 amine or outer side, *2 acyl side, *3 side chain or, on linkers, in order; H or OH if unused. Where a SMILES comes first, the peptide text is derived from it. [ ]: non-standard residue; d: D form. The star is where a group is joined. ξ: configuration not given here. X9 = CCC(C)(N*)C(=O)C1CC[C@@H](C(=O)N[C@@H](Cc2ccccc2)C(=O)NCC(=O)O)N1; X8 = O=C([C@@H]1CC(O)CN1[*:1])[*:2]; aIle = CC[C@@H](C)[C@H](N)C(=O)O; Thr(3ξ) = CC(O)[C@H](N)C(=O)O; ξIva = CCC(C)(N)C(=O)O; Aib = CC(C)(N)C(=O)O

Key:
Experiment in all cases: Primary qHTS to identify gynecologic anti-cancer compounds using libraries of approved drugs and bioactive compounds (AID 1345084); note: nearly all actives have a fitted effect of over 55% in size
C33A = conditions: Gynecologic cancer cell panel viability, ATPlite luminescence, 48 h; series mostly up to 57.5 µM
Procedure, shortened: (§1)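 Cell viability after 48 h drug treatment, ATPlite luminescence readout; five doses.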

CASKI = conditions: Gynecologic cancer cell panel viability, ATPlite luminescence, 48 h; series mostly up to 57.5 µM
Procedure, shortened: as §1

Es-2 = conditions: Gynecologic cancer cell panel viability, ATPlite luminescence, 48 h; series mostly up to 57.5 µM
Procedure, shortened: as §1

HeLa = conditions: Gynecologic cancer cell panel viability, ATPlite luminescence, 48 h; series mostly up to 57.5 µM
Procedure, shortened: as §1

Hek293T = conditions: Gynecologic cancer cell panel viability, ATPlite luminescence, 48 h, control line for the selectivity index; series mostly up to 57.5 µM
Procedure, shortened: as §1

JEG-3 = conditions: Gynecologic cancer cell panel viability, ATPlite luminescence, 48 h; series mostly up to 57.5 µM
Procedure, shortened: as §1

OV90 = conditions: Gynecologic cancer cell panel viability, ATPlite luminescence, 48 h; series mostly up to 57.5 µM
Procedure, shortened: as §1

PA-1 = conditions: Gynecologic cancer cell panel viability, ATPlite luminescence, 48 h; series mostly up to 57.5 µM
Procedure, shortened: as §1

Tov-21-G = conditions: Gynecologic cancer cell panel viability, ATPlite luminescence, 48 h; series mostly up to 57.5 µM
Procedure, shortened: as §1

Tov112D = conditions: Gynecologic cancer cell panel viability, ATPlite luminescence, 48 h; series mostly up to 57.5 µM
Procedure, shortened: as §1

SKOV3 = conditions: Gynecologic cancer cell panel viability, ATPlite luminescence, 48 h; series mostly up to 57.5 µM
Procedure, shortened: as §1

CAOV3 = conditions: Gynecologic cancer cell panel viability, ATPlite luminescence, 48 h; series mostly up to 57.5 µM
Procedure, shortened: as §1
% is set by controls: 0 for no effect and ±100 for the full control effect; potency is the fitted concentration of half-maximal effect.

O=C(Nc1ccccc1)Nc1ccc(-c2ccc(C(=O)C3CCCC3C(=O)O)cc2)cc1 (configuration not stated)
inactive: Potency (C33A) | outcome (CASKI) | Potency (Es-2) | Potency (HeLa) | Potency (Hek293T) | Potency (JEG-3) | Potency (OV90) | Potency (PA-1) | Potency (Tov-21-G) | Potency (Tov112D)

N[C@@H](CC(=O)Nc1ccc(Oc2cc(F)c(F)cc2Br)cc1)C(=O)O
inactive: Potency (C33A) | outcome (CASKI) | Potency (Es-2) | Potency (HeLa) | Potency (Hek293T) | Potency (JEG-3) | Potency (OV90) | Potency (PA-1) | Potency (SKOV3) | Potency (Tov-21-G) | Potency (Tov112D)

C=C1C(=O)O[C@@H]2/C=C(\C)CC/C=C(\C(=O)O[C@@H]3O[C@H](CO)[C@@H](O)[C@H](O)[C@H]3O)CC[C@@H]12
inactive: Potency (C33A) | Potency (CAOV3) | Potency (Es-2) | Potency (HeLa) | Potency (JEG-3) | Potency (OV90) | Potency (PA-1) | Potency (SKOV3) | Potency (Tov-21-G) | Potency (Tov112D)

COC(=O)C(CC1(O)c2ccccc2N2C(=O)C(C)(C)N(O)C21)n1cnc2ccccc2c1=O (configuration not stated)
inactive: Potency (C33A) | outcome (CASKI) | Potency (Es-2) | Potency (HeLa) | Potency (Hek293T) | Potency (JEG-3) | Potency (OV90) | Potency (PA-1) | Potency (SKOV3) | Potency (Tov-21-G) | Potency (Tov112D)

CC[C@@H](C)[C@H](NC(=O)C(C)(C)NC(=O)[C@H](CCC(N)=O)NC(=O)C(C)(CC)NC(=O)[C@H](Cc1c[nH]c2ccccc12)NC(C)=O)C(=O)N[C@H](C(=O)NC(C)(C)C(=O)N[C@@H](CC(C)C)C(=O)NC(C)(C)C(=O)N1CCC[C@H]1C(=O)N[C@@H](CCC(N)=O)C(=O)NC(C)(C)C(=O)N1CC(O)C[C@H]1C(=O)NC(C)(CC)C(=O)C1CC[C@@H](C(=O)N[C@@H](Cc2ccccc2)C(=O)NCC(=O)O)N1)C(C)O (some centres not stated) (Ac-W[ξIva]Q[Aib][aIle][Thr(3ξ)][Aib]L[Aib]PQ[Aib][X8]-X9)
inactive: activity change, negative = cytotoxicity (C33A) -11% [at 6.55 µM] | activity change, negative = cytotoxicity (CAOV3) -26.3% [at 6.55 µM] | activity change, negative = cytotoxicity (Es-2) 1.15% [at 6.55 µM] | activity change, negative = cytotoxicity (HeLa) -27.1% [at 6.55 µM] | activity change, negative = cytotoxicity (Hek293T) -15.3% [at 6.55 µM] | activity change, negative = cytotoxicity (OV90) -20.1% [at 6.55 µM] | activity change, negative = cytotoxicity (PA-1) -32% [at 6.55 µM] | activity change, negative = cytotoxicity (SKOV3) -9.13% [at 6.55 µM] | activity change, negative = cytotoxicity (Tov-21-G) -16.8% [at 6.55 µM] | activity change, negative = cytotoxicity (Tov112D) -24.7% [at 6.55 µM]

C/C=C(\C)C(=O)OC1C2(O)CC3=C4CC(=O)OC(c5ccoc5)C4(C)CCC3C(C)(C2=O)C(C(OC(C)=O)C(=O)OC)C1(C)C (configuration not stated)
inactive: Potency (C33A) | Potency (Es-2) | Potency (HeLa) | Potency (Hek293T) | Potency (JEG-3) | Potency (OV90) | Potency (PA-1) | Potency (SKOV3) | Potency (Tov-21-G) | Potency (Tov112D)

C/C=C1\[C@H](O[C@@H]2O[C@H](CO)[C@@H](O)[C@H](O)[C@H]2O)OC=C(C(=O)OCCc2ccc(O)cc2)[C@H]1CC(=O)OCCc1ccc(O)cc1
inactive: Potency (C33A) | Potency (CAOV3) | Potency (Es-2) | Potency (HeLa) | Potency (Hek293T) | Potency (OV90) | Potency (PA-1) | Potency (SKOV3) | Potency (Tov-21-G) | Potency (Tov112D)

COCC1OC(n2cnc3c(=O)[nH]cnc32)C(O)C1O (configuration not stated)
inactive: Potency (C33A) | outcome (CASKI) | Potency (Es-2) | Potency (HeLa) | Potency (Hek293T) | Potency (JEG-3) | Potency (OV90) | Potency (PA-1) | Potency (Tov-21-G) | Potency (Tov112D)

COc1c(O[C@@H]2O[C@H](CO)[C@@H](O)[C@H](O)[C@H]2O)c(CCC(=O)O)cc2ccoc12
inactive: Potency (CAOV3) | outcome (CASKI) | Potency (Es-2) | Potency (HeLa) | Potency (Hek293T) | Potency (OV90) | Potency (PA-1) | Potency (Tov-21-G) | Potency (Tov112D)

CC1=C2C(=O)C=C(CO)C2C2OC(=O)C(CS(=O)(=O)O)C2C(OC(=O)Cc2ccc(O)cc2)C1 (configuration not stated)
inactive: Potency (C33A) | outcome (CASKI) | Potency (Es-2) | Potency (HeLa) | Potency (Hek293T) | Potency (JEG-3) | Potency (OV90) | Potency (PA-1) | Potency (SKOV3) | Potency (Tov-21-G) | Potency (Tov112D)

CC1=C2CC(=O)C(C)CC/C=C(\C)CC2OC1=O (configuration not stated)
inactive: Potency (CAOV3) | outcome (CASKI) | Potency (Es-2) | Potency (HeLa) | Potency (Hek293T) | Potency (JEG-3) | Potency (OV90) | Potency (PA-1) | Potency (SKOV3) | Potency (Tov-21-G) | Potency (Tov112D)

CC1(C)CC[C@]2(C(=O)O[C@@H]3O[C@H](CO)[C@@H](O)[C@H](O)[C@H]3O)CC[C@]3(C)C(=CCC4[C@@]5(C)CC[C@H](OC6OC(C(=O)O)C(OC7OC(CO)C(O)C(O)C7O)C(O)C6O)C(C)(C)C5CC[C@]43C)C2C1 (some centres not stated)
inactive: activity change, negative = cytotoxicity (C33A) 1.52% [at 11.6 µM] | activity change, negative = cytotoxicity (CASKI) 15.2% [at 11.6 µM] | activity change, negative = cytotoxicity (Es-2) 1.85% [at 11.6 µM] | activity change, negative = cytotoxicity (HeLa) 2.77% [at 11.6 µM] | activity change, negative = cytotoxicity (Hek293T) 10.4% [at 11.6 µM] | activity change, negative = cytotoxicity (JEG-3) 9.79% [at 11.6 µM] | activity change, negative = cytotoxicity (OV90) 8.01% [at 11.6 µM] | activity change, negative = cytotoxicity (PA-1) 3.63% [at 11.6 µM] | activity change, negative = cytotoxicity (SKOV3) 0% [at 11.6 µM] | activity change, negative = cytotoxicity (Tov-21-G) 2.32% [at 11.6 µM] | activity change, negative = cytotoxicity (Tov112D) 1.83% [at 11.6 µM]

CC(CNS(=O)(=O)C(C)C)c1ccc(-c2ccc(C#N)cc2)cc1 (configuration not stated)
inactive: Potency (CAOV3) | Potency (HeLa) | Potency (PA-1) | Potency (Tov-21-G)
active: Potency (OV90) 10 µM | Potency (SKOV3) 8.91 µM

Cc1[nH]c2ccccc2c1CC(=O)N[C@@H](Cc1ccccc1)C(=O)N(C)c1ccccc1
inactive: Potency (C33A) | outcome (CASKI) | Potency (Es-2) | Potency (HeLa) | Potency (Hek293T) | Potency (JEG-3) | Potency (OV90) | Potency (PA-1) | Potency (SKOV3) | Potency (Tov-21-G) | Potency (Tov112D)

Cc1ccc(-c2c(-c3nn(C)c4ncnc(N5CC[C@H](N6CCCCC6)C5)c34)cnn2C)cc1
inactive: Potency (C33A) | outcome (CASKI) | Potency (Es-2) | Potency (HeLa) | Potency (Hek293T) | Potency (JEG-3) | Potency (OV90) | Potency (PA-1) | Potency (SKOV3) | Potency (Tov-21-G) | Potency (Tov112D)

CC[C@@H]1C(=O)O[C@]23C=C[C@@H]4C(C(=O)OC)=CO[C@H](O[C@@H]12)[C@@H]43
inactive: Potency (C33A) | Potency (CAOV3) | Potency (Es-2) | Potency (Hek293T) | Potency (OV90) | Potency (PA-1) | Potency (SKOV3) | Potency (Tov-21-G) | Potency (Tov112D)

C[C@@H]1O[C@@H](O[C@H]2[C@H](OC(=O)[C@]34CCC(C)(C)C[C@H]3C3=CCC5[C@@]6(C)CC[C@H](O[C@@H]7O[C@H](CO[C@@H]8OC[C@H](O)[C@H](O)[C@H]8O)[C@@H](O)[C@H](O)[C@H]7O)C(C)(C)C6CC[C@@]5(C)[C@]3(C)C[C@H]4O)OC[C@@H](O)[C@@H]2O)[C@H](O)[C@H](O[C@@H]2OC[C@](O)(CO)[C@H]2O)[C@H]1O[C@@H]1OC[C@H](O)[C@H](O[C@@H]2OC[C@@H](O)[C@H](O)[C@H]2O)[C@H]1O (some centres not stated)
inactive: activity change, negative = cytotoxicity (C33A) -0.179% [at 6.55 µM] | activity change, negative = cytotoxicity (CASKI) 9.95% [at 6.55 µM] | activity change, negative = cytotoxicity (Es-2) 8.45% [at 6.55 µM] | activity change, negative = cytotoxicity (HeLa) 22.1% [at 6.55 µM] | activity change, negative = cytotoxicity (Hek293T) 8.51% [at 6.55 µM] | activity change, negative = cytotoxicity (JEG-3) -2.51% [at 6.55 µM] | activity change, negative = cytotoxicity (OV90) -11.9% [at 6.55 µM] | activity change, negative = cytotoxicity (PA-1) -3.2% [at 6.55 µM] | activity change, negative = cytotoxicity (SKOV3) 6.12% [at 6.55 µM] | activity change, negative = cytotoxicity (Tov-21-G) 4.71% [at 6.55 µM] | activity change, negative = cytotoxicity (Tov112D) 0.0459% [at 6.55 µM]
